Experiment [1] is described as follows: NCI Yeast Anticancer Drug Screen. Data for the rad50 strain (AID 155).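 Note: 0% = growth of vehicle-only cultures of the same strain.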 The conditions noted are these: S. cerevisiae rad50 strain growth inhibition; at 50.0 µM; hits give high values. Put shortly:
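Vehicle-treated cultures provide the reference for the growth inhibition reported for compound-exposed, repair-deficient yeast.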

Experiment [2] in a line: NCI Yeast Anticancer Drug Screen. Data for the mec2-1 strain (AID 157). The following applies: S. cerevisiae mec2-1 strain, at 50.0 µM, hits give high values. The gist of the method: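 Mutant yeast (mec2-1) grown with compound; growth inhibition relative to vehicle control reported.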
Experiment [3] can be described thus: NCI Yeast Anticancer Drug Screen. Data for the sgs1 mgt1 strain (AID 161).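 Note: 0% = growth of cultures given vehicle only.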 The following applies: S. cerevisiae sgs1 mgt1 strain, at 50.0 µM, hits give high values. The gist of the method:
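Compounds are added to genetically altered yeast, and growth is compared with cultures given vehicle alone to give percent inhibition.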

A short description of experiment [4]: NCI Yeast Anticancer Drug Screen. Data for the cln2 rad14 strain (AID 165).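 Note: 0% = growth equal to vehicle treated cultures.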 The conditions noted are these: S. cerevisiae cln2 rad14 strain, at 50.0 µM, hits give high values. Put shortly:
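Readout is yeast growth inhibition versus vehicle-treated controls, using a strain with cln2 and rad14 alterations exposed to compound.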

Experiment [5] in a line: NCI Yeast Anticancer Drug Screen. Data for the bub3 strain (AID 167). The conditions noted are these: S. cerevisiae bub3 mutant strain, at 50.0 µM, hits give high values. The gist of the method:
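Mutant yeast screening strain plus compound; vehicle-treated cultures serve as the 0% inhibition reference.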

This is part of a sample that, as a whole, favours compounds with a hit. Of some 79,000 tested, about 15% had one in any assay. Unmarked numbers belong to inactive results. The source made the active and inactive calls. Cut-off read from the data, not from the text of the source: active = growth inhibition above about 70%; inactive = the rest.

As for `CC(=O)OC(C)C(=O)OCC1OC(OC(=O)C(C)OC(C)=O)C(OC(=O)C(C)OC(C)=O)C(OC(=O)C(C)OC(C)=O)C1OC(=O)C(C)OC(C)=O` (stereo not given), the growth inhibition in experiment [1] is 7.6%; in experiment [2], -13.8%; in experiment [3], -10.6%; in experiment [4], -42.4%; in experiment [5], -12.1%.

Turning to `N=C(N)n1ncc2c1CCCC2=O`, the growth inhibition in experiment [1] was -17.4%; in experiment [2] it was 19.9%; in experiment [3] it was -6.1%; in experiment [4], -20.2%; in experiment [5], 6.1%.

Regarding `O=S(=O)(OCCCC1CC2C=CC1C2)c1ccc(Br)cc1` (stereo not given), the growth inhibition in experiment [1] is -1.7%; in experiment [2], -12.2%; in experiment [3] it was -17.6%; in experiment [4] it was -7.05%; in experiment [5], 1.85%.

Regarding `c1ccc(-c2oc3ccc4ccccc4c3c2-c2ccc(OCCN3CCCC3)cc2)cc1`, the growth inhibition in experiment [1] was 75.8% (active); in experiment [2], 58.4%; in experiment [3], 66.8%; in experiment [4] it was 61.2%; in experiment [5], 51.4%.

On to `O=C(OCCNC1CCCCC1)c1ccc([N+](=O)[O-])cc1`, for which the growth inhibition is 8.85% in experiment [1]; 2.5% in experiment [2]; 1.45% in experiment [3]; -43.5% in experiment [4]; -4.5% in experiment [5].

As for `CC(=O)Cc1nc(N)nc(Nc2ccc(Cl)c(Cl)c2)n1`, the growth inhibition is -8.9% in experiment [1]; 13.7% in experiment [2]; -10.1% in experiment [3]; -11.3% in experiment [4]; -13% in experiment [5].

`N#C/C(=N\NC(=O)c1cccc(C(=O)N/N=C(\C#N)c2ccccc2Cl)n1)c1ccccc1Cl`: the growth inhibition was -0.95% in experiment [1]; -10.9% in experiment [2]; -5.1% in experiment [3]; -14.6% in experiment [4]; -1.85% in experiment [5].

Consider `Brc1ccc(/C=C/c2ccnnc2)cc1`, for which the growth inhibition in experiment [1] was 41.5%; in experiment [2], 33.8%; in experiment [3], 34.6%; in experiment [4] it was 25.5%; in experiment [5] it was 47.7%.

`CSc1nc(SC)c2cnn(C3OC(CO)C(O)C3O)c2n1` (stereo not given): the growth inhibition was 12% in experiment [1]; -1.1% in experiment [2]; 20.9% in experiment [3]; 3.25% in experiment [4]; 16.4% in experiment [5].

Regarding `OCC1=C(CO)CC=CC1`, the growth inhibition is -21% in experiment [1]; 10% in experiment [2]; 2.2% in experiment [3]; 1.5% in experiment [4]; -3.05% in experiment [5].

Consider `COc1ccc(C(O)C(NCCO)c2ccccc2)cc1` (stereo not given), for which the growth inhibition in experiment [1] is -1.3%; in experiment [2], -19.5%; in experiment [3] it was 4.8%; in experiment [4], 7.15%; in experiment [5], -3.85%.

On to `CC(C)(C)c1cc(CCC(=O)Nc2ccc(Cl)cc2)[nH]c(=S)n1`, for which the growth inhibition in experiment [1] is 1.85%; in experiment [2] it was -16.1%; in experiment [3], 0.4%; in experiment [4], -8.85%; in experiment [5], -5.85%.

In the case of `NC(=O)NC(=O)OCC(F)(F)C(F)(F)C(F)(F)C(F)(F)C(F)(F)C(F)(F)C(F)(F)F`, the growth inhibition in experiment [1] is 45.8%; in experiment [2], 9.9%; in experiment [3], 31.4%; in experiment [4], 15.6%; in experiment [5], -0.45%.

For the compound `CCN(CC)CCOc1cc(C)ccc1C(C)C`, the growth inhibition in experiment [1] is -6.05%; in experiment [2] it was -12.6%; in experiment [3], 2.95%; in experiment [4] it was -32%; in experiment [5], -8.1%.

As to `CC(O)/C=C/C(CCC(C)CO)C(C)C` (stereo not given), the growth inhibition in experiment [1] is -17%; in experiment [2], -27.6%; in experiment [3], -26%; in experiment [4], -10.2%; in experiment [5], -25.9%.

Take `COc1cc2c(cc1C(C)c1ccc(OCc3ccccc3)cc1)OCO2` (stereo not given): the growth inhibition in experiment [1] is -1.3%; in experiment [2], -1.1%; in experiment [3] it was -8.6%; in experiment [4] it was -13.1%; in experiment [5] it was 0%.

Turning to `CC(C)=NC(C(=O)O)C(C)(C)S` (stereo not given), the growth inhibition in experiment [1] was -17.6%; in experiment [2], -15.2%; in experiment [3], -18.1%; in experiment [4] it was -12.3%; in experiment [5], -62%.

Take `CCOC(=O)c1c(Br)c(-c2ccc([N+](=O)[O-])cc2)c(Br)n1C`: the growth inhibition in experiment [1] is 11.4%; in experiment [2] it was -7.4%; in experiment [3], -0.15%; in experiment [4] it was -0.15%; in experiment [5], -2.1%.

In the case of `NNC(=O)CC(=O)Nc1ccccc1F`, the growth inhibition was -7.9% in experiment [1]; -16.9% in experiment [2]; -6.4% in experiment [3]; 7.15% in experiment [4]; 0.85% in experiment [5].

Take `Cc1cc(C)c(CC(=O)NCC(=O)NN)c(C)c1`: the growth inhibition in experiment [1] was -7.25%; in experiment [2], -24.9%; in experiment [3], -17.1%; in experiment [4], -13.3%; in experiment [5], -12%.

Turning to `CC(=O)OCC(=O)[C@@]1(O)CC[C@H]2[C@@H]3CCC4=CC(=O)CC[C@]4(C)[C@H]3C(=O)C[C@@]21C`, the growth inhibition is -25.1% in experiment [1]; -23.6% in experiment [2]; -6.85% in experiment [3]; 4.2% in experiment [4]; -17.9% in experiment [5].

As to `O=C(O)c1ccccc1NC(=O)C1CCCCC1`, the growth inhibition is 10.1% in experiment [1]; 6.8% in experiment [2]; 16.3% in experiment [3]; 0.85% in experiment [4]; -6.55% in experiment [5].

As to `CC(=O)SCCCCl`, the growth inhibition was -9.25% in experiment [1]; 2.1% in experiment [2]; 11.2% in experiment [3]; -1.25% in experiment [4]; 8.25% in experiment [5].

Take `O=c1[nH]c2cc(Cl)c([N+](=O)[O-])cc2c2ccc(Cl)cc12`: the growth inhibition in experiment [1] is 3.15%; in experiment [2] it was -7.7%; in experiment [3], -1.6%; in experiment [4] it was -10.7%; in experiment [5] it was 3.1%.

The values above are taken from PubChem BioAssay (NCI).
